# Results published in publication PMC5540273 (PLoS ONE, 2017).
# Tests used:
# Details in all cases: concentration: 1 μM, replicates: in singlicate; n = 1
# [1] = test system: ABL2
# [2] = test system: ACVR1B
# [3] = test system: ACVR1
# [4] = test system: ACVR2A
# [5] = test system: ACVR2B
# [6] = test system: ACVRL1
# [7] = test system: T1, ADCK3
# T1 construct: gene CABC1
# [8] = test system: ADCK4
# [9] = test system: AKT1
# [10] = test system: AKT2
# [11] = test system: AKT3
# [12] = test system: ALK
# [13] = test system: T2, AMPK-alpha1
# T2 construct: gene PRKAA1
# [14] = test system: T3, AMPK-alpha2
# T3 construct: gene PRKAA2
# [15] = test system: ANKK1
# [16] = test system: T4, ARK5
# T4 construct: gene NUAK1
# [17] = test system: T5, ASK1
# T5 construct: gene MAP3K5
# [18] = test system: T6, ASK2
# T6 construct: gene MAP3K6
# [19] = test system: AURKA
# [20] = test system: AURKB
# 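Further: KINOMEscan kinase panel screen.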
SMILES,%Inh [1] [%],%Inh [2] [%],%Inh [3] [%],%Inh [4] [%],%Inh [5] [%],%Inh [6] [%],%Inh [7] [%],%Inh [8] [%],%Inh [9] [%],%Inh [10] [%],%Inh [11] [%],%Inh [12] [%],%Inh [13] [%],%Inh [14] [%],%Inh [15] [%],%Inh [16] [%],%Inh [17] [%],%Inh [18] [%],%Inh [19] [%],%Inh [20] [%]
Cn1ccc2ncnc(Nc3ccc(Oc4cccc(Cl)c4)c(Cl)c3)c21,16,28,0,0,17,0,1,0,22,7,0,0,18,20,0,22,0,11,0,33
Cl.Cl.c1ccc(-c2cc3ccncc3cc2OC2CCNCC2)cc1 [GSK1122999],8,0,22,0,0,0,22,42,0,0,0,23,16,22,0,13,0,4,17,10
CCn1c(-c2ccncc2)nc2cnccc21 [SB-735216],0,14,40,0,4,0,15,6,0,0,0,6,0,5,21,8,0,20,7,29
Nc1nccc2scc(-c3ccc4c(c3)CCN4C(=O)Cc3cc(F)ccc3F)c12 [GSK2587663],18,0,0,0,0,0,24,35,0,17,0,8,0,11,1,0,6,13,0,8
Clc1cc(Nc2ncnc3cc[nH]c23)ccc1OCc1ccccn1,0,28,10,0,0,5,9,3,10,19,5,0,20,0,20,0,5,0,35,13
FC(F)(F)c1cc(Nc2nccc(-c3c(-c4ccc(Cl)cc4)nn4ncccc34)n2)ccc1Cl [GW829351],0,0,0,0,12,0,0,27,0,0,0,8,0,0,0,0,0,0,5,0
Cl.c1ccc(Cn2ncc3cc(Nc4ncnc5ccccc45)ccc32)cc1 [GW273749],0,0,5,0,0,0,7,22,0,13,0,16,0,0,0,0,0,1,10,8
CSc1nn2c(=O)cc(N3CCOCC3)nc2n1Cc1cccc(Cl)c1Cl [GSK2347225],14,0,18,0,12,0,18,28,0,9,1,30,11,20,19,7,14,0,21,0
O=C(c1ccc(-c2cc(-c3c[nH]nc3-c3ccccn3)ccn2)cc1)N1CCCC1 [GW792479],0,77,0,11,22,0,27,0,2,0,0,16,0,12,0,0,4,0,0,11
Nc1nc(-c2ccc3c(N)n[nH]c3c2)cc(N2CCCCC2)n1 [GSK2228768],12,0,0,0,0,0,0,6,0,0,0,14,0,0,3,0,0,9,0,14
Cc1cccc(-c2nc(Nc3ccc4[nH]nnc4c3)c3ccccc3n2)n1 [GW867587],0,0,0,0,0,0,0,8,5,0,0,2,0,0,0,0,0,0,0,0
O=C(Nc1ccccc1F)NC1CCN(c2ccnc(Nc3ccc(F)cc3)n2)C1 (stereo not drawn) [GSK1379722],9,0,25,0,0,0,20,40,0,13,0,26,2,21,0,12,8,16,0,38
Cl.c1ccc(Cn2ccc3cc(Nc4ncnc5ccccc45)ccc32)cc1 [GW275568],0,0,10,2,16,0,24,4,3,12,0,0,11,0,43,29,1,0,17,30
Cl.Cn1ccc(-c2cccc(Nc3ccnc4cc(-c5nccs5)ccc34)c2)n1 [GW525701],10,0,3,0,0,0,6,55,0,7,0,28,0,14,8,0,9,0,0,28
CN1c2ccc(-c3ccc(C(=O)NCCO)cc3)cc2-c2[nH]ncc2S1(=O)=O,7,0,22,0,2,0,0,3,11,0,12,44,16,0,0,0,34,3,0,37
O=C(CCO)NCCn1ccc2ncnc(Nc3ccc(Oc4cccc(C(F)(F)F)c4)c(Cl)c3)c21,0,0,0,0,0,0,3,0,0,0,0,0,0,0,0,0,0,0,0,0
CN1CCC(n2cnc(-c3ccc(F)cc3)c2-c2ccnc(NC3CCNCC3)n2)CC1 [SB-229482],0,0,0,0,0,7,9,5,0,0,32,22,0,12,0,0,0,0,34,40
Fc1ccc(Nc2nccc(-c3c(-c4ccc(Cl)cc4)nn4ncccc34)n2)cc1F [GW829058],19,20,0,0,0,0,0,0,18,9,15,43,17,0,10,0,2,26,32,27
FC(F)(F)c1ccc(-c2cc(-c3c[nH]nc3-c3ccccn3)ccn2)cc1 [GW599550],16,46,16,0,34,0,9,37,0,0,0,24,4,16,20,0,5,0,18,17
Fc1ccc(-c2ncn(CCCNCc3ccccc3)c2-c2ccncc2)cc1,12,10,2,0,0,17,0,0,19,12,0,0,22,0,0,0,11,1,19,8
COc1cc2ncnc(Nc3ccc(OCc4ccccc4Br)c(Cl)c3)c2cc1OC.Cl [GI261590],16,0,0,0,4,0,22,37,0,5,0,39,11,0,0,3,10,0,1,35
